Consider 98 molecules from PubChem BioAssay AID624417 (National Center for Advancing Translational Sciences (NCATS), 2012).

In all, about 410,000 compounds went through this assay and about 6,400 (1.6%) were called active. Where a call stands in place of a potency, no number is given. Roughly 20% stayed inconclusive and do not appear here. Calls come from the whole dose curve; as a rule, active = well fitted inhibition curve with a large enough effect; inconclusive = small, poorly fitted or top-dose-only effect; inactive = no such curve, though single readings can be large or run the other way. This excerpt belongs to a sample that is enriched for actives.
Potency is the fitted concentration of half-maximal effect.

The target in the test is Glucagon-like peptide 1 receptor (Homo sapiens) (UniProt P43220). Description: qHTS of GLP-1 Receptor Inverse Agonists (Inhibition Mode). Note: nearly all actives have a fitted effect of over 55% in size. As to conditions: HEK293 GLP-1R CRE-luciferase, luminescence, 24 h, GLP-1R form is constitutively active; series mostly up to 38.3 µM. From the text: The overall goal of this project was to develop a novel assay for discovering small molecule ligands for class B1 G protein-coupled receptors (GPCRs). Very few agonists (or inverse agonists in inhibition mode) with generally weak activity for this entire group of physiologically important receptors are known to date. To establish proof-of-principle that this critical bottleneck can be overcome with a suitable screening approach, our studies focused on the class B1 receptor for glucagon-like peptide-1 (GLP-1R), a potential therapeutic target for diabetes and neurodegenerative disease. The assay was developed using a cell-based functional readout. Toward this goal, stably transfected HEK293 cell clones were established that co-express (i) a cAMP-responsive luciferase reporter gene, and (ii) constitutively active GLP-1R that upon ligand interaction inhibit (inverse agonists) the luciferase activity. In addition, two control cell lines were developed: (i) one that express only the cAMP-responsive reporter gene to enable initial exclusion of GLP-1R independent effects of candidate probes; and (ii) one with the reported gene cloned with another constitutively active orphan receptor GPR119 to enable exclusion of GLP-1R independent inhibitor effects of candidate inverse agonists. To that end, this assay was optimized for 1536-well format and screened against the MLSMR. […] NIH Molecular Libraries Probe Production Network [MLPCN] NIH Chemical Genomics Center [NCGC] Grant: NS064851 PI Name: Martin Beinborn, Tufts Medical Center
Sequence of Glucagon-like peptide 1 receptor (Homo sapiens) (P43220 whole entry, looked up): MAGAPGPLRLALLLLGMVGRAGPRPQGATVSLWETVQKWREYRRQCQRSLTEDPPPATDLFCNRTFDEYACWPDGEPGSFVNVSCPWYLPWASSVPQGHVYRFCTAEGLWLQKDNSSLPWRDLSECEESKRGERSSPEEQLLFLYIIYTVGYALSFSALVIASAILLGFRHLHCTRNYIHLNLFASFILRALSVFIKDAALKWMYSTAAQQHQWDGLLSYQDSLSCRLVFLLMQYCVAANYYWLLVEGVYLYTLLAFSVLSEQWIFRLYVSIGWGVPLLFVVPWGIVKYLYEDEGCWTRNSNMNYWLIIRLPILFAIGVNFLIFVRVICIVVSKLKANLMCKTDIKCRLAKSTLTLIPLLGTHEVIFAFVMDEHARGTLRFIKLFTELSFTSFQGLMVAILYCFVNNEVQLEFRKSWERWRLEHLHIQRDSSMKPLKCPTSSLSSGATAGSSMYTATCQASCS
Six ul of cell suspension (200 cells/uL in DMEM + 10% Nu serum + 1% pen-strep) is dispensed in a white solid 1536-well plate. The plates are incubated for 12 hours at 37 deg C at 5% CO2 followed by addition of 23 nL compounds. After 24 hr incubation at 37 deg C and 5% CO2, 3 uL of luciferase assay detection reagent is added. A luminescence read is obtained on the PerkinElmer Viewlux after 12 min incubation at room temperature.
For `COc1ccccc1N1CCC(N2CCN(CC(C)(C)C)C(CCO)C2)CC1` (stereo not drawn), the Potency entry is “inactive”. Then `CC(C)CCOc1ccc(C(=O)Nc2cc(S(=O)(=O)N3CCOCC3)ccc2N2CCOCC2)cc1`, with “inactive”; and `O=c1c2cc(Br)ccc2nc(-c2cccc(Cl)c2)n1O`, with “inactive”.

As for `CCN(CC)CCNC(=O)c1sc2ncn(CC(=O)Nc3ccc(C)c(Cl)c3)c(=O)c2c1C`, the Potency was 11.2 µM (active).

With `COc1ccc(CN2C(=O)C(CC(=O)NCCCCc3ccccc3)CC(C(=O)N3CCOCC3)=C2C)cc1` (stereo not drawn), the Potency entry is “inactive”. Then `CCN(CC)CCN(C)C(c1ccnc2ccccc12)c1nnnn1-c1ccc2c(c1)OCCO2` (stereo not drawn), with “inactive”; and `O=C(CCN1CCCCC1)Nc1ccc(F)c(F)c1`, with “inactive”; and `CCN(CC(=O)Nc1cc(Cl)ccc1C)C(=O)CSCc1ccc(C)cc1`, with 10 µM (active). `COc1ccccc1Cc1c(-c2ccc(Cl)cc2)nc2c3ccccc3ccn12`: the Potency result was “inactive”. Take `Cc1ccc(C)c(NC(=O)CN(C)C(=O)COc2ccc3ccccc3c2)c1`: the Potency entry was “inactive”. Then `CCCNC(=O)C1(C)CCN1C(=O)Cc1ccc(-c2ccccc2)cc1` (stereo not drawn), with “inactive”; and `CCOc1ccc(C(=O)Nc2ccc3nc4c(c(Nc5ccccc5OC)c3c2)CCCC4)cc1`, with “inactive”; and `COc1ccccc1NC(=O)[C@H](COCc1ccccc1)NC(=O)OC(C)(C)C`, with 10 µM (active). Then `COc1ccc(C/C(N)=N/OC(=O)c2ccco2)cc1OC`, with “inactive”; and `O=C(c1nnc(-c2ccc(Cl)cc2)o1)C1CCCC1`, with “inactive”; and `CCc1nc2ccc(C(=O)N(C)CCN(C)C)cn2c1N(CC)CCOC`, with “inactive”. Then `O=C(Nc1cccc(-c2cccc(Cl)c2)c1)C1CCN(C2CCC2)CC1`, with 6.31 µM (active); and `COc1cccc(-c2nc(CS(=O)(=O)CC(=O)NCCc3ccc(OC)c(OC)c3)c(C)o2)c1`, with “inactive”.

As to `CN(C)CCNC(=O)/C(=C/c1cccc([N+](=O)[O-])c1)NC(=O)c1ccccc1`, the Potency entry is “inactive”. As for `Cc1cccc(-c2noc(-c3ccc(F)cc3)n2)c1`, the Potency entry was “inactive”.

For the molecule `OC[C@@H]1CN(Cc2ccncc2)C[C@H](n2cnc3c(N4CCN(c5ccccc5)CC4)ncnc32)O1`, the Potency entry is “inactive”. `Cc1nc(NC(=O)C2CCCCC2)sc1C`: the Potency is 8.91 µM (active). Then `Cn1nc(-c2ccccc2)c(CSc2cccc(Cl)c2)c1Cl`, with 10 µM (active).

Consider `c1ccc(-c2csc(N3CCc4ccccc4C3)n2)cc1`, for which the Potency entry is “inactive”. Then `Nc1ncnc2c1ncn2[C@@H]1O[C@H](C(=O)NCC(F)(F)F)[C@@H](O)[C@H]1O`, with “inactive”; and `NC(=O)c1ccc(NC(=O)COC(=O)C(Cc2ccccc2)NC(=O)c2ccccc2)cc1` (stereo not drawn), with “inactive”; and `CCOC(=O)C1(CCOc2ccccc2)CCN(Cc2ccc(C#CCCO)cc2)CC1`, with 7.94 µM (active). Then `O=CNc1cc(-c2ccc(C(=O)N3CCOCC3)cc2)cn2c(-c3ccc(F)cc3)cnc12`, with “inactive”. Then `CCN(CC(=O)Nc1cc(Cl)ccc1C)C(=O)Cn1c(=O)cnc2ccccc21`, with “inactive”; and `COc1cc(Cl)c(C)cc1NC(=O)CSc1nnc(-c2ccco2)n1CC(C)C`, with “inactive”; and `Cc1cccc(C)c1-n1c(C)cc(/C=C2\C(=O)NN(c3ccccc3)C2=O)c1C`, with “inactive”. For `Cc1cc(-n2nc(C)cc2C)n2nc(C)c(-c3ccccc3)c2n1`, the Potency entry is “inactive”. Then `Cc1nc(C(F)(F)F)ccc1C(=O)N1CCC1(C)C(=O)NS(=O)(=O)c1ccccc1` (stereo not drawn), with “inactive”. Turning to `CN(C)S(=O)(=O)c1cccc(NC(=O)Cc2ccsc2)c1`, the Potency result was “inactive”. Consider `O=C(Nc1cc(Br)ccc1F)c1nc[nH]c1C(=O)NCc1ccccc1`, for which the Potency entry was “inactive”. Then `CCOC(=O)C1(S(=O)(=O)c2ccc(Cl)cc2)CCN(Cc2ccccc2)CC1`, with “inactive”. Then `Cc1cccc(-c2nc(Nc3ccc(O)cc3)c3ccccc3n2)c1`, with 2.82 µM (active); and `COc1ccc(C)cc1N(CC(=O)N1CCC(C)CC1)S(=O)(=O)c1ccc(C)cc1`, with “inactive”. Take `Cc1cccc(N(CC(=O)N2CCCC2)S(C)(=O)=O)c1C`: the Potency result was “inactive”. Regarding `CN1C[C@@H](CO)O[C@@H](n2cnc3c(N4CCN(CCO)CC4)ncnc32)C1`, the Potency result is “inactive”. Then `COc1ccc(C(=O)Nc2onc3c2CCCC3)cc1`, with 11.2 µM (active); and `O=C(CNC(=O)N1CC(=O)Nc2ccccc21)Nc1ccc(Br)cc1F`, with “inactive”.

`CCCNC(=O)c1cc2c(c(-c3cccc(-c4ccc(C#N)cc4)c3)n1)[C@@H](CCO)N(C(=O)CC)C2`: the Potency entry was “inactive”.

`Cc1[nH]c2ccccc2c1C(=O)C(C)Sc1nnc(C2CC2)o1` (stereo not drawn): the Potency result is “inactive”. As to `CCC(C)CN1C(=O)CSCC1(C)C(=O)NCc1ccccc1` (stereo not drawn), the Potency result was “inactive”. Then `O=C(C1CCN(S(=O)(=O)c2cccs2)CC1)N1CCCCCC1`, with “inactive”; and `CS(=O)(=O)N1CCCCC1c1cc(C(=O)NCc2ccccc2)no1` (stereo not drawn), with “inactive”; and `Cc1cc(C(=O)NNC(=O)c2ccccc2O)c(C)o1`, with “inactive”.

Take `COc1ccc(-c2ccc(CN3C(C(C)C)C(=O)N(Cc4cn(CC5CCCCC5)nn4)CCS3(=O)=O)cc2)cn1` (stereo not drawn): the Potency entry is “inactive”. Consider `CCOC1=C2CN(S(=O)(=O)c3ccc(C)cc3)[C@H](c3cccs3)C[C@H]2[C@H]2C(=O)N(c3ccccc3)C(=O)[C@H]2C1`, for which the Potency result is “inactive”. Then `Cc1ccccc1NC(=O)Cc1nc(COC(=O)CNC(=O)c2ccc(Cl)cc2Cl)cs1`, with “inactive”; and `CC1(C(=O)NS(=O)(=O)C2CC2)CCCN(C(=O)CSc2ccccc2)C1` (stereo not drawn), with “inactive”; and `CC(=O)NCC(=O)N1CCCC(C(=O)c2ccc3c4c(cccc24)CC3)C1` (stereo not drawn), with “inactive”. Then `Cc1c(NC(=O)CSc2cccc3cccnc23)c(=O)n(-c2ccccc2)n1C`, with 5.62 µM (active); and `CCOc1ccc(Cl)cc1-c1cc(C(=O)NCc2cccs2)[nH]n1`, with “inactive”. Then `Cc1ccc(F)c(S(=O)(=O)NC(=O)C2(C)CCN2C(=O)CCc2cccs2)c1` (stereo not drawn), with “inactive”; and `Cc1ccc(NC(=O)Cn2cnc3nc4c(cc3c2=O)CCCC4)cc1Cl`, with “inactive”.

With `Cc1ccccc1-c1nc(CS(=O)(=O)CC(=O)NC(C)c2ccccc2)c(C)o1` (stereo not drawn), the Potency is 4.47 µM (active). Then `O=C1NC(Cc2ccccc2)c2nc3ccc(Br)cc3c(=O)n2-c2cc3ccccc3cc21` (stereo not drawn), with “inactive”. As for `O=C(O)C1=C(C(=O)O)C2CCC1C2`, the Potency entry is “inactive”.

As to `CCOC(=O)[C@]12CCC=C1N(Cc1ccccc1)C(=O)[C@H](CC(=O)N1CCCC1)C2`, the Potency entry is “inactive”. Then `COCCCn1cc(CN2CC(N(C)C)CS2(=O)=O)nn1` (stereo not drawn), with “inactive”.

Regarding `CCc1cccc(C)c1N1C(=O)CN(Cc2ccccc2)C1=S`, the Potency was 5.62 µM (active). Then `CC(C)(C)C(=O)c1c(N)[nH]c(C(=O)c2ccccc2)c1-c1ccc(F)cc1`, with “inactive”; and `CN(c1ccccc1)S(=O)(=O)c1cccc(C(=O)NNC(=O)c2ccncc2)c1`, with “inactive”; and `Oc1c(Br)cccc1/C=N/Nc1c(F)c(F)c(F)c(F)c1F`, with “inactive”. For `Cc1cccc(NS(=O)(=O)c2ccc(C)c(C(=O)NCc3cccnc3)c2)c1`, the Potency entry was “inactive”. Then `Cc1cccc(C)c1N1CCN(S(=O)(=O)N2CCOCC2)CC1`, with “inactive”; and `CC=CCn1c(SCCCc2ccccc2)nc2c1c(=O)[nH]c(=O)n2C`, with “inactive”; and `CCCN(CC(=O)Nc1ccccc1C)C(=O)c1ccc2[nH]c3c(c2c1)CC(C)CC3` (stereo not drawn), with 5.62 µM (active). Then `CCNC(=O)CCc1nc(-c2ccc(C)cc2)no1`, with “inactive”; and `O=C(NCc1ccc2c(c1)CCN2C(=O)c1ccccc1)c1ccccc1`, with “inactive”. For `Cc1ccc(NC(=O)[C@H](Cc2ccccc2)NC(=O)CC[C@H]2O[C@@H](n3ccc(=O)[nH]c3=O)[C@H](O)[C@@H]2O)cc1C`, the Potency result was “inactive”.

With `Cc1ccc(S(=O)(=O)NCCC(=O)Nc2cccc(S(N)(=O)=O)c2)cc1C`, the Potency result was “inactive”. As for `O=C(OCCOc1ccccc1Cl)c1cc(S(=O)(=O)N2CCCCC2)ccc1N1CCOCC1`, the Potency was 4.47 µM (active).

Consider `CCCCn1c(CCCNC(=O)CC)nc2ccccc21`, for which the Potency entry is “inactive”. In the case of `CC(=O)c1cccc(-c2cnc3c(NC=O)cc(-c4ccccc4Oc4ccccc4)cn23)c1`, the Potency result is “inactive”. Then `COc1cccc(CNc2nc3cc(-c4csc5ccccc45)sc3c(=O)n2C)c1`, with “inactive”; and `Brc1ccc(Nc2c3c(nc4ncnn24)CCC3)cc1`, with “inactive”. Then `O=C(NC1CCCC1)C1c2ccccc2OCC(=O)N1CC(F)(F)F` (stereo not drawn), with “inactive”; and `COc1ccccc1NS(=O)(=O)c1ccc(C)c(C(=O)NCC(c2ccco2)N(C)C)c1` (stereo not drawn), with “inactive”.

Consider `C[C@H]1CN([C@@H](C)CO)C(=O)CCCn2nncc2CO[C@@H]1CN(C)S(=O)(=O)c1cccc(C#N)c1`, for which the Potency entry is “inactive”.

As to `COc1ccccc1N1CCN(S(=O)(=O)CCNC(=O)COc2ccc(F)cc2)CC1`, the Potency result was “inactive”. With `CC(=O)Nc1c(-c2ccc(C)cc2)nc2ccc(Cl)cn12`, the Potency entry was “inactive”. For the molecule `CCc1ccccc1OCC(=O)Nc1ccc(C)c(S(=O)(=O)N2CCCCCC2)c1`, the Potency was 8.91 µM (active). For `Nc1cc(C(=O)N2CCN(c3ccccc3Cl)CC2)ccc1N1CC2CC(C1)c1cccc(=O)n1C2` (stereo not drawn), the Potency result was “inactive”. Then `C[C@@H]1CN([C@@H](C)CO)S(=O)(=O)c2ccc(-c3ccc(C(=O)N(C)C)cc3)cc2O[C@@H]1CN(C)Cc1ccccc1C(=O)O`, with “inactive”. In the case of `O=C(Nc1nc2c(s1)CCCC2)c1ccccc1F`, the Potency is 4.47 µM (active). Turning to `CCN1CCCC1CNC(=O)c1cc2c(=O)n(C)c3ccccc3c2n1C` (stereo not drawn), the Potency result is “inactive”. In the case of `O=C(Nc1ccc2c(c1)OCCO2)C1c2ccccc2OCC(=O)N1Cc1ccccn1` (stereo not drawn), the Potency result is “inactive”. Then `COc1cccc(/C=C2\SC(=S)N(CCCC(=O)N3CCOCC3)C2=O)c1`, with “inactive”.

As to `COc1ccc(C(=O)ON=C2c3ccccc3-c3ccccc32)cc1OC`, the Potency entry was “inactive”. With `O=C(NCCCN1CCN(c2ccc(F)cc2)CC1)Nc1ccc([N+](=O)[O-])cc1`, the Potency was 11.2 µM (active).

As to `CCOc1ccc2[nH]c(=O)c(CN(CCCO)S(=O)(=O)c3ccc(F)cc3)cc2c1`, the Potency entry is “inactive”. For the molecule `O=C(CSc1nnc2ccccn12)c1ccccc1`, the Potency result is “inactive”. Then `Cc1ccc(OCCOc2cccc(/C=N/NC(N)=O)c2)cc1`, with “inactive”; and `O=C(NCc1ccc2c(c1)CCN2C(=O)c1ccccc1)Nc1cc(F)ccc1F`, with 10 µM (active); and `Cc1cc(Br)cn2c(Cc3ccccc3C(F)(F)F)c(C3CCCCC3)nc12`, with “inactive”.
